The values below come from PubChem BioAssay (NCATS).

The target of experiment [1] is Peroxisome proliferator-activated receptor delta (Homo sapiens) (UniProt Q03181). The experiment is described as follows: qHTS assay for small molecule agonists of peroxisome proliferator-activated receptor delta signaling (AID 588534).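 Note: 0% = DMSO basal wells and 100% = positive control agonist at 10 µM.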 The essentials:
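Cells carrying a PPAR-delta beta-lactamase reporter were treated with compounds for 18 h at 37 °C in agonist mode. CCF4 fluorescence was read after 2 h; EC50 and efficacy from Hill fits.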

Experiment [2] can be described thus: qHTS for Inhibitors of the Functional Ribonucleoprotein Complex (vRNP) of Lassa (LASV) Arenavirus: LASV Primary Screen - GLuc reporter signal (AID 1347082; calls by dose curve; tested in HEK293 reporter line; note: % is set by controls: 0 for no effect and ±100 for the full control effect; nearly all actives have a fitted effect of over 60% in size).
Experiment [3] can be described thus: qHTS for Inhibitors of the Functional Ribonucleoprotein Complex (vRNP) of Lassa (LASV) Arenavirus: Viability assay - alamar blue signal for LASV Primary Screen (AID 1347083; calls by dose curve; tested in HEK293 reporter line; note: nearly all actives have a fitted effect of over 80% in size; note: potency is the fitted concentration of half-maximal effect). Background: qHTS replaces the single test concentration by a dilution series.
Experiment [4] can be described thus: qHTS for Inhibitors of the Functional Ribonucleoprotein Complex (vRNP) of Lymphocytic Choriomeningitis Arenaviruses (LCMV): Viability assay - alamar blue signal for LCMV Primary Screen (AID 1347085; calls by dose curve; tested in HEK293 reporter line; note: nearly all actives have a fitted effect of over 80% in size; note: potency is the fitted concentration of half-maximal effect).
Experiment [5] deals with Nucleoprotein (Lymphocytic choriomeningitis virus (strain Armstrong)) (UniProt P09992). The experiment is described as follows: qHTS for Inhibitors of the Functional Ribonucleoprotein Complex (vRNP) of Lymphocytic Choriomeningitis Arenaviruses (LCMV): LCMV Primary Screen - GLuc reporter signal (AID 1347086). Note: % is set by controls: 0 for no effect and ±100 for the full control effect; nearly all actives have a fitted effect of over 70% in size.
The nature of experiment [6]: qHTS profiling of the MIPE4 collection as inhibitors of Plasmodium falciparum (3D7) proliferation (AID 743344; call rule not given here;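 note: scaled between DMSO vehicle wells and 0.29 µM artemisinin as full inhibition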). Conditions: P. falciparum 3D7 in erythrocytes, SYBR Green DNA fluorescence, 72 h; at 28.5 µM (top of the series) unless noted. The essentials:
(§1)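 Erythrocytes infected with P. falciparum (0.3% parasitemia, 2.5% hematocrit) incubated with compounds 72 h at 37 C, 5% CO2. Lysis with saponin/Triton buffer containing SYBR Green I, overnight at room temperature in the dark; DNA fluorescence (485/535 nm) normalised to 0.29 uM artemisinin and DMSO.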

Experiment [7] is described as follows: qHTS profiling of the MIPE4 collection as inhibitors of Plasmodium falciparum (DD2) proliferation (AID 743345; call rule not given here). Particulars: P. falciparum Dd2 in erythrocytes, SYBR Green DNA, 72 h; at 28.5 µM (top of the series) unless noted. The essentials: as §1
The nature of experiment [8]: qHTS profiling of the MIPE4 collection as inhibitors of Plasmodium falciparum (DD2) proliferation (Rep 2) (AID 743346; call rule not given here). Conditions: P. falciparum Dd2 in erythrocytes, SYBR Green DNA, 72 h; at 28.5 µM (top of the series) unless noted. The essentials:
as §1

In experiment [9] the target is Cytochrome P450 3A4 (Homo sapiens) (UniProt P08684). The experiment is described as follows: qHTS Assay for Inhibitors and Substrates of Cytochrome P450 3A4 (AID 884; active = well fitted curve in the direction sought with a large enough effect; an effect the other way counts as inactive or inconclusive; note: potency is the fitted concentration of half-maximal effect; nearly all actives have a fitted effect of over 50% in size). The essentials:
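20 nM human CYP3A4 with 25 uM Luciferin-PPXE (at KM) in 200 mM KPO4, preincubated 10 min with compound; NADPH regeneration started a 60 min RT reaction. Luciferin detected by luminescence, normalized to 57 uM ketoconazole as full inhibition.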

The target is the same in experiment [10]. The experiment is described as follows: qHTS Assay for Activators of Cytochrome P450 3A4 (AID 885; active = well fitted curve in the direction sought with a large enough effect; an effect the other way counts as inactive or inconclusive; note: nearly all actives have a fitted effect of over 65% in size). In outline:
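20nM CYP3A4 + 25uM Luciferin-PPXE (=KM), 200mM KPO4; cpd 10 min RT; NADPH regen, 60 min RT; stop w/ detection buffer, 20 min; luminescence. Normalized to 57 uM ketoconazole.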

In experiment [11] the target is Bile acid receptor (Homo sapiens) (UniProt Q96RI1). The experiment is described as follows: qHTS assay for small molecule agonists of farnesoid X receptor signaling (AID 588527).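 Note: 0% = vehicle basal and 100% = reference agonist.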 Particulars: HEK293T FXR-UAS-bla, beta-lactamase ratio, 16 h; activation: stronger effect = higher value. The essentials:
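FXR-UAS-bla HEK293T, 10% dialyzed FBS; cpds up to 92 uM titration, 16 h 37 C; CCF4 dye 2 h RT; fluorescence. Normalized to chenodeoxycholic acid 100 uM (100%) and DMSO (0%); Hill fit gives EC50, efficacy.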

Experiment [12] can be described thus: qHTS assay for small molecule agonists of the antioxidant response element (ARE) signaling pathway (AID 651741; active = well fitted activation curve with a large enough effect in the signal ratio; the % refers to the signal ratio; note: % of control where 0% means no effect). In outline: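 Quantitative HTS in HepG2 cells stably expressing an ARE-beta-lactamase reporter; 16 h compound exposure at 37 C, followed by 2 h room-temperature incubation with LiveBLAzer B/G FRET substrate and fluorescence measurement.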
Experiment [13] is described as follows: Cytotoxicity counterscreen for inhibitors of SARS-CoV-2 cell entry (AID 1645845). Note: nearly all actives have a fitted effect of over 50% in size. Note: potency is the fitted concentration of half-maximal effect. The essentials: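 48 h compound treatment (after 1 h preincubation), HEK293-ACE2 cells, 37 C/5% CO2; ATP luminescence endpoint; normalized to cell wells and media blanks.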
In general terms: Counterscreens check selectivity or assay interference.

Experiment [14] is described as follows: Primary qHTS to identify inhibitors of SARS-CoV-2 cell entry (AID 1645846). Note: nearly all actives have a fitted effect of over 45% in size. Particulars: activity change, negative = inhibition: at 57.1 µM (top of the series) unless noted. The essentials: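 Using luciferase-reporting pseudoviruses carrying Wuhan-Hu-1 spike, the screen tracks entry into stably ACE2-expressing cells over 48 hr. Activity is expressed relative to spike particles versus particles lacking any fusion protein.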

Experiment [15] has as its target Cytochrome P450 2D6 (Homo sapiens) (UniProt P10635). The experiment is described as follows: qHTS Assay for Inhibitors and Substrates of Cytochrome P450 2D6 (AID 891; active = well fitted curve in the direction sought with a large enough effect; an effect the other way counts as inactive or inconclusive; note: potency is the fitted concentration of half-maximal effect; nearly all actives have a fitted effect of over 60% in size). The essentials:
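Human CYP2D6 (5 nM) with 30 uM Luciferin-ME EGE (at Km) in 100 mM KPO4, compound preincubated 10 min, then NADPH regeneration system for 60 min at room temperature. Luciferin read by luminescence; normalized to 1.43 uM quinidine.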

Experiment [16] deals with Cytochrome P450 2C19 (Homo sapiens) (UniProt P33261). The experiment is described as follows: qHTS Assay for Inhibitors and Substrates of Cytochrome P450 2C19 (AID 899; active = well fitted curve in the direction sought with a large enough effect; an effect the other way counts as inactive or inconclusive; note: potency is the fitted concentration of half-maximal effect; nearly all actives have a fitted effect of over 60% in size). In outline: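 Reactions contain 5nM enzyme, 10uM Luciferin-H EGE (KM) and 50mM KPO4; compound preincubates 10 min at 37C, NADPH regeneration starts turnover for 60 min. Luminescence after detection reagent gives activity.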

Experiment [17] has as its target Alpha-galactosidase (Coffea arabica) (UniProt Q42656). The experiment is described as follows: Counterscreen for Glucocerebrosidase Inhibitors: qHTS Assay for Coffee Bean alpha-Galactosidase at pH 4.5 (AID 957; active = well fitted curve in the direction sought with a large enough effect; an effect the other way counts as inactive or inconclusive;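 note: plate controls were enzyme alone for no effect and no enzyme for full effect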). In outline:
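Coffee bean enzyme (2 nM) with 80 uM 4-methylumbelliferyl alpha-D-galactopyranoside in 50 mM citric acid, 0.005% Tween-20, pH 4.5, 20 min at room temperature; compounds 0.7 nM–77 uM. Stopped at pH 10, fluorescence 365/440 nm; AC50 from Hill fits.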

Experiment [18] shares this target. The experiment is described as follows: Counterscreen for Glucocerebrosidase Inhibitors: qHTS Assay for Coffee Bean alpha-Galactosidase at pH 5.9 (AID 998; active = well fitted curve in the direction sought with a large enough effect; an effect the other way counts as inactive or inconclusive;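 note: plate controls were uninhibited enzyme for no effect and no-enzyme basal signal for full effect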). The essentials: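 Compounds were titrated from 0.7 nM to 77 uM against green coffee bean alpha-galactosidase (2 nM) using 80 uM fluorogenic 4-methylumbelliferyl substrate. After 20 min at room temperature, reactions were stopped at pH 10 and read by fluorescence.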

The nature of experiment [19]: Validation screen for inhibitors of Lassa infection (AID 463096). Note: % is set by controls: 0 for no effect and ±100 for the full control effect.
The nature of experiment [20]: Inducers of the Endoplasmic Reticulum Stress Response (ERSR) in human glioma: Validation (AID 504836; active = well fitted curve in the direction sought with a large enough effect; an effect the other way counts as inactive or inconclusive; note: 0% is about no effect). The essentials: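 ERSR induction read as luciferase luminescence (Bright-Glo, 10 min at room temperature) in stably transfected human U87-MG glioma cells exposed to compounds for 16 h, using GRP78 as sensor.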
The target in experiment [21] is Ubiquitin carboxyl-terminal hydrolase 1 (Homo sapiens) (UniProt O94782). The experiment is described as follows: Inhibitors of USP1/UAF1: Pilot qHTS (AID 504865; active = well fitted curve in the direction sought with a large enough effect; an effect the other way counts as inactive or inconclusive; note: potency is the fitted concentration of half-maximal effect; nearly all actives have a fitted effect of over 35% in size). The essentials: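 Enzyme-free wells gave the negative control, while test wells held 1nM USP1/UAF1 preincubated with compound for 15 min at room temperature. Ub-Rho at 150nM final started the reaction, and fluorescence at 480/540 nm was recorded kinetically.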

Experiment [22] in a line: S16 Schwann cell PMP22 intronic element beta-lactamase assay (AID 624044). Note: potency is the fitted concentration of half-maximal effect; nearly all actives have a fitted effect of over 15% in size. The essentials:
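Rat S16 Schwann cells with beta-Lac driven by a PMP22 intronic element, compound-treated 24 h at 37 °C. LiveBLAzer FRET B/G read: 460 nm normalized to potassium clavulanate vs DMSO; 535 nm FRET as viability; concentration-effect curves classified.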

Experiment [23] is described as follows: Primary qHTS for inhibitors of SARS-S pseudo-typed particle cell entry (AID 1479145). Note: potency is the fitted concentration of half-maximal effect; nearly all actives have a fitted effect of over 45% in size.
Experiment [24] can be described thus: Primary qHTS for inhibitors of MERS-S pseudo-typed particle cell entry (AID 1479149). Note: % is set by controls: 0 for no effect and ±100 for the full control effect; nearly all actives have a fitted effect of over 60% in size.
A short description of experiment [25]: Primary qHTS for Vero E6 cytotoxicity: counterscreen for inhibitors of SARS-S pseudo-typed particle cell entry (AID 1479150). Note: % is set by controls: 0 for no effect and ±100 for the full control effect. Conditions: outcome: dose series up to 57.1 µM unless noted.

Several values for one entry are separate records, joined by “and”; a condition that tells them apart may be missing. Identical values can stand only once. Records with an inconclusive call do not appear. Activity calls are given as the source filed them. Unless noted, calls come from the whole dose curve.

Alpha-galactosidase (Coffea arabica), sequence (Q42656 whole entry, looked up): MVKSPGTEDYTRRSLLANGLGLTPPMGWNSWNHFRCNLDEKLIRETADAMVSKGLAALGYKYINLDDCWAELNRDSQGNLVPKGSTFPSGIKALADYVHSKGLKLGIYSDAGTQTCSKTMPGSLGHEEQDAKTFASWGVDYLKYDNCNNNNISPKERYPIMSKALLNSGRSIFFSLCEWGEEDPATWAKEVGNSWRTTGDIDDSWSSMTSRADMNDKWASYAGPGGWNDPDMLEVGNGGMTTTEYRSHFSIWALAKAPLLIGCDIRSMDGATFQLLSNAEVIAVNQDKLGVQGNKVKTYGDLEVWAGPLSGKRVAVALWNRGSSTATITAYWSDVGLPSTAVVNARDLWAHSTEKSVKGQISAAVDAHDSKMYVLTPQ
Peroxisome proliferator-activated receptor delta (Homo sapiens), sequence (Q03181 whole entry, looked up): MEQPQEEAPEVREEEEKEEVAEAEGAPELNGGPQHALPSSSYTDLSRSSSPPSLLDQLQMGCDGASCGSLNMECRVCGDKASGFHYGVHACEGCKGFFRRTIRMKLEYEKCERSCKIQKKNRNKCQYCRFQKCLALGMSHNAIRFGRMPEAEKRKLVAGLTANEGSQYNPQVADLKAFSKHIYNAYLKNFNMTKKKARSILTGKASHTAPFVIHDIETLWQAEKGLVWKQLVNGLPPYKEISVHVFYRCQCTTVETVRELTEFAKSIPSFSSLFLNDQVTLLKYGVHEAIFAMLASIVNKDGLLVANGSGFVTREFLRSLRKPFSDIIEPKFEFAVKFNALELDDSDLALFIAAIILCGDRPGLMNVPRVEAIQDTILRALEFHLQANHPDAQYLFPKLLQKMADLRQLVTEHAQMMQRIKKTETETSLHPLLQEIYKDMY
Cytochrome P450 3A4 (Homo sapiens), sequence (P08684 whole entry, looked up): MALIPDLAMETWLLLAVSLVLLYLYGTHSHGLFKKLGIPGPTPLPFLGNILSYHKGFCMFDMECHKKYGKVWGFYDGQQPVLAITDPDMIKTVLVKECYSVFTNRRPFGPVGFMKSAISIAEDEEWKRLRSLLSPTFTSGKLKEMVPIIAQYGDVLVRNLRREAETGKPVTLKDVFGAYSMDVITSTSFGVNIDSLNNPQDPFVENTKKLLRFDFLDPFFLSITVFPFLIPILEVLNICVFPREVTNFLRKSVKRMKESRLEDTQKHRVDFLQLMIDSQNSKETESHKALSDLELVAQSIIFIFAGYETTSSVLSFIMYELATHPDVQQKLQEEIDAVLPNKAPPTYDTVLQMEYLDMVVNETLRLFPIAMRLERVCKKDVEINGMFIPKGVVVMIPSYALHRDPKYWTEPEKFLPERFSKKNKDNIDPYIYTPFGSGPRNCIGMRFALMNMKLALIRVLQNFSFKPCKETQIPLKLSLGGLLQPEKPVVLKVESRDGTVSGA
Bile acid receptor (Homo sapiens), sequence (Q96RI1 whole entry, looked up): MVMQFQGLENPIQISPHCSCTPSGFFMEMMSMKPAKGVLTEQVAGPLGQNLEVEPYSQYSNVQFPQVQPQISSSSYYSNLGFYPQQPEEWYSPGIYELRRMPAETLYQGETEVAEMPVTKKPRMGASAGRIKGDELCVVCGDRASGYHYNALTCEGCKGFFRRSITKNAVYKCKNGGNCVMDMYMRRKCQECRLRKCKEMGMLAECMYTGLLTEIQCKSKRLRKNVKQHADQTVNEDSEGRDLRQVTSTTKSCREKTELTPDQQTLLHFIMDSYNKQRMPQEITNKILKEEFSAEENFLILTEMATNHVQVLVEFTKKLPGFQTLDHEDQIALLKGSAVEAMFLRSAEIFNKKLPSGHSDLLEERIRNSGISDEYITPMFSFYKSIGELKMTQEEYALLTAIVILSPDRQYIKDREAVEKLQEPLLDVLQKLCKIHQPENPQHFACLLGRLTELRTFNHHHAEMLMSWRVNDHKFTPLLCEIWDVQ
Nucleoprotein (Lymphocytic choriomeningitis virus (strain Armstrong)), sequence (P09992 whole entry, looked up): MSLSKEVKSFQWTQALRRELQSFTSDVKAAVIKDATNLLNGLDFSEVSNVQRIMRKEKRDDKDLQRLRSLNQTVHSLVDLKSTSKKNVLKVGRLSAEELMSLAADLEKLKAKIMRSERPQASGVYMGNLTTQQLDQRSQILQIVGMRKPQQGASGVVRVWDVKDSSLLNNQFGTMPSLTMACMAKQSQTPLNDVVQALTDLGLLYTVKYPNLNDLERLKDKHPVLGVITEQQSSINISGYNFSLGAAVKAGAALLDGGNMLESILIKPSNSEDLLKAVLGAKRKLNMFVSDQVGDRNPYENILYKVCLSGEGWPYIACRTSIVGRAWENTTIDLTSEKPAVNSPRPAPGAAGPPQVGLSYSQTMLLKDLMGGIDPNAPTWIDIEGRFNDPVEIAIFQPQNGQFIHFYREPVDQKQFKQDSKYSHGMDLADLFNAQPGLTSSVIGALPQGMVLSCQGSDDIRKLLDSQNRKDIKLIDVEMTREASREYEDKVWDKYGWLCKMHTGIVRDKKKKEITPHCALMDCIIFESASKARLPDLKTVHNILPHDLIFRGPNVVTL
Cytochrome P450 2C19 (Homo sapiens), sequence (P33261 whole entry, looked up): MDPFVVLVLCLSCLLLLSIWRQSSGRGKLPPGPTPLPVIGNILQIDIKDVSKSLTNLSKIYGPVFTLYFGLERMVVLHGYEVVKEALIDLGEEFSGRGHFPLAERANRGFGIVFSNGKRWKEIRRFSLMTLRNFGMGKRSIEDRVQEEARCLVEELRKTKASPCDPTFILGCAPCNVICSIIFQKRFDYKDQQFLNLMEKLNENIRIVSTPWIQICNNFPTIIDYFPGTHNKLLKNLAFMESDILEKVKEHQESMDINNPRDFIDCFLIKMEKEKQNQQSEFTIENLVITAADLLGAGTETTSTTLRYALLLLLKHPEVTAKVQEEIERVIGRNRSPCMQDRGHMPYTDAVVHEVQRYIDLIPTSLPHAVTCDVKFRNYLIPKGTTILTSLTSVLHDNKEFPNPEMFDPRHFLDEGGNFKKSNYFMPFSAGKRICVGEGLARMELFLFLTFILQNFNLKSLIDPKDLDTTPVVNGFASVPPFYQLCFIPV
Cytochrome P450 2D6 (Homo sapiens), sequence (P10635 whole entry, looked up): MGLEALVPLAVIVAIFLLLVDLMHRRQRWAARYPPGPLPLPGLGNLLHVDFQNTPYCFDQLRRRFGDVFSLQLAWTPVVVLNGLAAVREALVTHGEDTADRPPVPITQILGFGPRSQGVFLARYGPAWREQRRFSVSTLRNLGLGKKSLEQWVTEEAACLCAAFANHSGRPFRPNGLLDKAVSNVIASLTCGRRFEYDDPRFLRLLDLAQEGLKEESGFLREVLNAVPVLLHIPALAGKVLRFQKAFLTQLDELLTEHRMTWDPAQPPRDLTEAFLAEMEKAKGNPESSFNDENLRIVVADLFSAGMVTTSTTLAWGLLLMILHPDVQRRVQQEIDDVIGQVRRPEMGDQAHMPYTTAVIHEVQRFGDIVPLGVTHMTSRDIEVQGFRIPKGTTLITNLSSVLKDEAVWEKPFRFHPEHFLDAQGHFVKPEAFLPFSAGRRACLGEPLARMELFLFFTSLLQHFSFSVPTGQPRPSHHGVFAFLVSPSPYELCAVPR
Ubiquitin carboxyl-terminal hydrolase 1 (Homo sapiens), sequence (O94782 whole entry, looked up): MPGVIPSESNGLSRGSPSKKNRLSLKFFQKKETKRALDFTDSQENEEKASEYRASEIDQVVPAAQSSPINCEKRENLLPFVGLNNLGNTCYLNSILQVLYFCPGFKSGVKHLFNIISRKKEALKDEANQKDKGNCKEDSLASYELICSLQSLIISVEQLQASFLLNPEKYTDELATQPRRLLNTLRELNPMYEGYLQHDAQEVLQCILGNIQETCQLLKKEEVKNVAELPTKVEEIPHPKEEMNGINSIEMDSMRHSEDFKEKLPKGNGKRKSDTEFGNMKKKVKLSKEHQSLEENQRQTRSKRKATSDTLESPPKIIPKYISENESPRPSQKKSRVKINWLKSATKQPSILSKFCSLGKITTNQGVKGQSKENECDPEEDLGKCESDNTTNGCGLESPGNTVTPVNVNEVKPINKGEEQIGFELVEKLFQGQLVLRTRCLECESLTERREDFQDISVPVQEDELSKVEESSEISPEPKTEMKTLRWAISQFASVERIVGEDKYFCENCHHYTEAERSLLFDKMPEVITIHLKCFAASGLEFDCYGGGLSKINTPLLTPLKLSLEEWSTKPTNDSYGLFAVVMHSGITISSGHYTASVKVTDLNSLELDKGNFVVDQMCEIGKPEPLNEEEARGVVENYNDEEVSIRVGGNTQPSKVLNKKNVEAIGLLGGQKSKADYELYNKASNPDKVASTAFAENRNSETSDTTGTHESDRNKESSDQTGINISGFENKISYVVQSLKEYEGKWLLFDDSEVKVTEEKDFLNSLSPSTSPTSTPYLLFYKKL

As for `CC(C)CCCCCCCCCCCCCCC(=O)O`, the Potency entry in [1], in experiment [2], in [3], in [4] and in [5] was “inactive” throughout.

With `CCCCC(CC)C(=O)O` (stereo unspecified), the Potency result in [1], in experiment [2], in experiment [3], in [4] and in [5] was “inactive” in each case.

`CC(C)Nc1nc(N)nc(Cl)n1`: the Potency entry in experiment [1], in [2], in experiment [3], in experiment [4] and in experiment [5] was “inactive” each time.

`C=CCCCCCCCCCCCC`: the Potency result in experiment [1], in experiment [2], in [3], in [4] and in experiment [5] was “inactive” each time.

In experiment [6], `CC(=O)N[C@H]1[C@@H]([C@H](O)[C@H](O)CO)OC(C(=O)O)=C[C@@H]1N=C(N)N` yielded a parasite growth, % of DMSO control of 96.2%. Further, the parasite growth remaining, % of DMSO control (lower = more inhibition) in [7] is 100%. The parasite growth, % of control (lower = inhibition) in experiment [8] was found to be 142%. Further, the Potency entry in experiment [2], in experiment [3], in [4] and in [5] was “inactive” each time.

Consider `C=CCOC(=O)c1ccccc1C(=O)OCC=C`, for which, in experiment [9], the Potency was 5.01 µM (active). Also, the Potency result in experiment [10], in [12], in experiment [2], in experiment [3], in experiment [4] and in experiment [5] was “inactive” in each case. For the same molecule, the activation in experiment [11] is -3.26% (inactive) and 2.9% (inactive).

Consider `COC(=O)CCCC(=O)OC`, for which, in [11], the activation is -3.54% (inactive). Moreover, the Potency result in experiment [1], in experiment [2], in [3], in [4] and in experiment [5] was “inactive” throughout.

Take `N#Cc1cc(NC(=O)Nc2nnc(-c3ccncc3)s2)ccc1-c1cn[nH]c1`: the Potency result in [2], in [3], in [13] and in experiment [14] was “inactive” each time. Further, the Potency in [4] is 6.85 µM (active).

Take `NC(=O)c1noc([C@H](CCCC2CCCCC2)CC(=O)NO)n1`: the Potency entry in experiment [2], in experiment [3], in experiment [4] and in experiment [13] was “inactive” each time. In [14], the activity change, negative = inhibition was -13.6%.

On to `COc1cc(C[C@@H](CO)[C@H](CO)Cc2ccc(O)c(OC)c2)ccc1O`, for which the Potency entry in experiment [2], in [13] and in experiment [14] was “inactive” in each case. Moreover, the Potency in experiment [3] is 1.72 µM (active); in experiment [4], 2.73 µM (active).

Turning to `COc1c2ccoc2cc2oc(=O)ccc12`, the Potency in experiment [9] is 10 µM (active); in experiment [15] it was 2 µM (active); in experiment [16] it was 3.16 µM (active). The Potency entry in experiment [10], in experiment [2], in experiment [3], in experiment [4] and in experiment [5] was “inactive” each time.

`Clc1nccc2c1ccc1ccccc12`: the result in experiment [17], in experiment [18] and in experiment [20] was inactive. For the same molecule, the Potency result in experiment [19], in experiment [2], in [3] and in experiment [4] was “inactive” in each case.

In experiment [7], `Cc1cccc2c1CC[C@H](CN1CCC(c3c(Cl)cccc3Cl)CC1)C[C@@H]2O` registered a parasite growth remaining, % of DMSO control (lower = more inhibition) of 25.2%. For the same molecule, the Potency entry in experiment [2], in experiment [3], in experiment [4] and in [5] was “inactive” throughout.

As for `CN(N=O)C(=O)N[C@H]1C(O)OC(CO)[C@@H](O)[C@H]1O` (stereo partly specified), in [16], the Potency was 7.94 µM (active). The Potency entry in experiment [2], in experiment [3], in [4] and in [5] was “inactive” each time.

Take `Cc1cc(NC(=O)Nc2ccc3c(ccn3C)c2)sn1`: the molecule was classed as inactive in experiment [17] and in [18]. Also, the Potency result in [2], in experiment [3], in experiment [4] and in experiment [5] was “inactive” each time.

Regarding `COc1cccc2c1C(=O)c1c(O)c3c(c(O)c1C2=O)C[C@@](O)(C(=O)CO)C[C@@H]3O[C@H]1C[C@H](N)[C@H](OC2CCCCO2)[C@H](C)O1` (stereo partly specified), the Potency in experiment [21] was 44.7 µM (active); in experiment [22], 5.62 µM (active); in experiment [3], 6.11 µM (active); in experiment [4], 6.85 µM (active); in experiment [23] it was 7.94 µM (active); in experiment [13] it was 12.6 µM (active). Further, the Potency result in [2] and in experiment [24] was “inactive” each time. In addition, the result in [25] was inactive. In addition, the activity change, negative = inhibition in experiment [14] is -97.2% and -91.8%.

`C=CCNc1ncnc2ccc(Br)cc12`: in experiment [20], the result was inactive. Moreover, the Potency entry in experiment [2], in experiment [3] and in experiment [4] was “inactive” throughout.
